Measurements as given in PubChem BioAssay AID588342 (National Center for Advancing Translational Sciences (NCATS), 2011).
Among all 360,000 compounds or so, about 25,000 (6.9%) were called active. About 9% were inconclusive and are not listed. The full list was thinned out, with actives kept by preference. A number with no mark means an inactive call. The call rests on the fitted dose curve; in most records, active means well fitted inhibition curve with a large enough effect; inconclusive means small, poorly fitted or top-dose-only effect; inactive means flat fitted curve, though single readings scatter.

Target: Luciferin 4-monooxygenase (Photinus pyralis) (UniProt P08659)
Sequence (P08659 whole entry, looked up): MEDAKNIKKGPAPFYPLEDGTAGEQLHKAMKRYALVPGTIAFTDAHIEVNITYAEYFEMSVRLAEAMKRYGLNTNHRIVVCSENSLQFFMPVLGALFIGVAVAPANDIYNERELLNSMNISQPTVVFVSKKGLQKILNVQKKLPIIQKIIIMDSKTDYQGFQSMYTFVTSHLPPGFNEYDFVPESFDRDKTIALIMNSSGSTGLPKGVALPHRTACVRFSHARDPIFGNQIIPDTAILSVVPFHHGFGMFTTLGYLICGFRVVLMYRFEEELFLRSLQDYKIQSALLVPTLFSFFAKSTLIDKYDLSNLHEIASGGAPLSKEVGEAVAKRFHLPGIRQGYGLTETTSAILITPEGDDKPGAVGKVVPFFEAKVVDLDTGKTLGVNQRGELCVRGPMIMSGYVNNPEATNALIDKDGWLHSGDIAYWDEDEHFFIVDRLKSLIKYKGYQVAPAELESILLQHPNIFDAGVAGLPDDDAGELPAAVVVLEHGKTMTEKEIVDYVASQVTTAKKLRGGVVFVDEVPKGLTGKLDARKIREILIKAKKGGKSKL
Experiment: qHTS profiling assay for firefly luciferase inhibitor/activator using purifed enzyme and Km concentrations of substrates (counterscreen for miR-21 project); further: nearly all actives have a fitted effect of over 55% in size;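 on activity change, negative = inhibition: plate controls were vehicle for no effect and reference inhibitor for full effect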
Details: purified FLuc, luminescence inhibition; series mostly up to 57.5 µM; activity change, negative = inhibition: at the top concentration
Outline: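 Biochemical qHTS of compounds, final roughly 60 µM downward over six points, against 10 nM purified firefly luciferase using Km concentrations of substrates (10 uM D-luciferin, 10 uM ATP) in Tris acetate pH 7.5 buffer; luminescence output.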
Potency means the concentration at half of the fitted maximal effect.

First: CCOC(=O)c1c(S(=O)(=O)N2CCC(C(=O)NCc3ccccc3OC)CC2)c(C)n(C)c1C
Second: CCOc1ccccc1CNC(=O)C1CCCN(S(=O)(=O)c2ccc3c(ccn3C)c2)C1 (stereo not drawn)
The “activity change, negative = inhibition” value of the first is higher: 2.97% for the first, 1.69% for the second.

First: COc1ccc(CNC(=O)Cn2nnc(-c3ccc(S(C)(=O)=O)cc3)n2)cc1
Second: CC(=O)NCc1ccc(-c2csc(NC(=O)CCCc3nc4ccccc4c(=O)[nH]3)n2)cc1
The “activity change, negative = inhibition” value of the first is higher: -0.976% for the first, -4.62% for the second.

Compared with `CCCCOC(=O)/C(C#N)=C/c1ccc(-c2cccc(C(F)(F)F)c2)o1`, `Cc1ccc2nc(/C(C#N)=C/c3ccc(-c4ccc(C(=O)OC(C)C)cc4)o3)[nH]c2c1` is lower in “activity change, negative = inhibition” value: 3.51% for the first, -19.6% for the second.

First: CCCCN1CC(c2nc3ccccc3n2CCCCOc2ccc(C)cc2C)CC1=O (stereo not drawn)
Second: Cc1ccc2[nH]c(=O)c(CN(CC3COCCO3)C(=O)Nc3ccccc3C)cc2c1 (stereo not drawn)
The “activity change, negative = inhibition” value of the first is higher: -1.5% for the first, -2.57% for the second.

Compared with `COc1ccc(C(=O)OCC(=O)N2CC(=O)Nc3ccccc32)cc1Br`, `COc1ccc(C2C(=O)N(C3CCCCC3)CC(=O)N2Cc2ccccc2Cl)cc1OC` (stereo not drawn) is lower in “activity change, negative = inhibition” value: -0.738% for the first, -7.49% for the second.

First: CCc1ccc(S(=O)(=O)Nc2cc3c(C(=O)OCc4ccccc4)c(C)oc3c3ccccc23)cc1
Second: CN(c1ccccc1)S(=O)(=O)c1cc(C(=O)Nc2nc3ccccc3[nH]2)ccc1Cl
The “activity change, negative = inhibition” value of the first is higher: -0.765% for the first, -20.5% for the second.

Compared with `CCC(=O)N1CCc2cc(Br)cc(S(=O)(=O)Nc3ccc(C)cc3C)c21`, `Cc1cccc(NC(=O)C2CCN(S(=O)(=O)c3c(C)noc3/C=C/c3ccco3)CC2)c1` is higher in “activity change, negative = inhibition” value: -2.76% for the first, -0.915% for the second.

First: O=C(COc1ccc(S(=O)(=O)Nc2cccc(C(F)(F)F)c2)cc1)N1CCOCC1
Second: O=C(Nc1cccc(OCC(=O)N2CCOCC2)c1)C1CCCCC1
The “activity change, negative = inhibition” value of the first is higher: 3.06% for the first, 0.505% for the second.

Going from `Cc1ccccc1CSCCNC(=O)C1CCN(S(=O)(=O)Cc2ccccc2)CC1` to `O=C(Nc1ccccc1)N1CCC(C(=O)N2CCN(Cc3ccccc3)CC2)CC1`, the “activity change, negative = inhibition” value rises from -7.53% to -1.44%.

Compared with `CCC(C)NC(=O)CCCc1ccccc1` (stereo not drawn), `CC1=NN(C(=O)CCCc2ccccc2)C(O)(C(F)(F)F)C1` (stereo not drawn) is higher in “activity change, negative = inhibition” value: -14.1% for the first, 4.59% for the second.

Compared with `COc1cc(-c2nnc(NC(=O)C3=COCCO3)o2)cc(OC)c1OC`, `COc1cc(CC(=O)Nc2nc(-c3ccc(F)c(F)c3)cs2)cc(OC)c1OC` is higher in “activity change, negative = inhibition” value: 4.13% for the first, 5.45% for the second.

First: O=C(Nc1ccc(S(=O)(=O)N2CCCC2)cc1Cl)C1=COCCO1
Second: COc1ccc(CC(=O)Nc2ccc3c(c2)CCC3)cc1S(=O)(=O)N1CCOCC1
The “activity change, negative = inhibition” value of the first is higher: -1.32% for the first, -5.57% for the second.

Going from `CC(=O)NCCC(=O)Nc1nc(C)c(Cc2ccc3c(c2)OCO3)s1` to `O=C(Nc1ccc2c(c1)OCO2)c1sc2cc(Cl)ccc2c1Cl`, the “activity change, negative = inhibition” value rises from -13.8% to -3.98%.

Going from `Cc1cccc(NC(=O)CN2CCN(C(=O)C3CCN(C(=O)/C=C/c4ccccc4)CC3)CC2)c1C` to `COc1ccccc1CN1CCC(CNC(=O)c2cnn(-c3cccc(Cl)c3)c2C2CCN(C(=O)OC(C)(C)C)CC2)CC1`, the “activity change, negative = inhibition” value rises from -18.8% to -2.61%.

Compared with `CCNC(=O)CC1C(=O)N(c2ccc(F)cc2)C(=O)N1CCc1sccc1C` (stereo not drawn), `CCc1ccc(N(CC)C(=O)CCn2cnc3onc(-c4ccc(F)cc4)c3c2=O)cc1` is higher in “activity change, negative = inhibition” value: -2.04% for the first, -0.244% for the second.

Compared with `Cc1ccc(CN2CCc3nc(N4CCN(C)CC4)ncc3C2)cc1`, `Cc1cc(C)nc(N2CCC(C(=O)Nc3ccc4c(c3)OCCO4)CC2)n1` is lower in “activity change, negative = inhibition” value: -1.97% for the first, -8.26% for the second.

Going from `CCC(C)Sc1nnc(-c2c[nH]c3ccccc23)n1CCOC` (stereo not drawn) to `CCCc1cc(-c2n[nH]c(=S)n2CC)c2ccccc2n1`, the “activity change, negative = inhibition” value falls from -6.48% to -8.46%.

Going from `Cc1cc(-c2n[nH]c(=S)n2-c2ccc(C)c(C)c2)no1` to `Cc1cc(-c2nc(C)c(-c3nnc(SCC(=O)Nc4ccccc4)n3C)s2)no1`, the “activity change, negative = inhibition” value rises from -1.9% to -1.89%.

First: CCCCCN1CC(O)=C(c2nc(-c3ccc(Cl)cc3)cs2)C1=N
Second: COc1ccc(CC(=O)Nc2nc(-c3ccc(F)c(F)c3)cs2)cc1OC
The “activity change, negative = inhibition” value of the first is lower: -2.37% for the first, 5.15% for the second.

First: Cc1ccc(-n2c(=O)c3cccnc3n2CC(=O)Nc2ccccc2C(F)(F)F)cc1C
Second: Cc1ccc(OCC(=O)Nc2ccc(Cl)c(-c3nc4ccccc4[nH]3)c2)cc1C
The “activity change, negative = inhibition” value of the first is higher: 2.79% for the first, -14.1% for the second.

Compared with `CC(C)Oc1ccc(/C=C(\NC(=O)/C=C/c2ccco2)C(=O)NCCc2nc3ccccc3[nH]2)cc1`, `CCOC(=O)c1c(NC(=O)/C=C/c2ccco2)sc(C)c1C` is lower in “activity change, negative = inhibition” value: 7.21% for the first, -11% for the second.

First: NS(=O)(=O)c1cccc(NC(=O)COC(=O)/C=C/c2ccco2)c1
Second: COc1cccc(NC(=O)CN(C)CC(=O)Nc2ccc3c(c2)CCC3)c1
The “activity change, negative = inhibition” value of the first is higher: -5.38% for the first, -8.65% for the second.

Going from `COC(C[C@H](O)CC(=O)COCc1ccccc1)OC` to `COc1ccc(NC(=O)CN2CCCN(Cc3ccccc3)S2(=O)=O)cc1`, the “activity change, negative = inhibition” value falls from -2.58% to -13.7%.

Going from `CC(=O)NC12CC3CC(C1)CC(C(=O)N1CCN(C(=O)c4ccco4)CC1)(C3)C2` to `COC(=O)c1cccc(C(=O)N2CCCC(Nc3ccc4c(c3)OCCO4)C2)c1` (stereo not drawn), the “activity change, negative = inhibition” value falls from 7.4% to -1.7%.

First: CCOc1ccc(OCC)c(NC(=O)c2c(C)nn(-c3ccccc3)c2-n2cccc2)c1
Second: O=C(CSc1nccn1Cc1ccc(F)cc1)NCc1ccccc1
The “activity change, negative = inhibition” value of the first is lower: -3.33% for the first, 1.89% for the second.

First: CN(C)C(CNC(=O)c1cccc(C#N)c1)c1ccco1 (stereo not drawn)
Second: CC(C)c1ccc(NC(=O)CN(C)S(=O)(=O)c2ccc3c(c2)c(=O)n(C)c(=O)n3C)cc1
The “activity change, negative = inhibition” value of the first is higher: -2.34% for the first, -17.2% for the second.

Going from `CCN(C(=O)COc1cccnc1[N+](=O)[O-])C1CCS(=O)(=O)C1` (stereo not drawn) to `CCOc1cc(/C=C/C(=O)OCC(=O)NCCN2C(=O)CSC2=O)ccc1OCC(C)C`, the “activity change, negative = inhibition” value falls from 5.49% to 0.543%.

First: O=C(Nc1cccc(Cl)c1)C1CCCN(c2cnccn2)C1 (stereo not drawn)
Second: CN1C(=O)c2ccc(NC(=O)C3CCCCC3)cc2C1=O
The “activity change, negative = inhibition” value of the first is higher: 1.81% for the first, -1.5% for the second.

Going from `S=C(Nc1ccc2c(c1)OCO2)N1CCCC1` to `COc1ccc2c(c1)c(N1CCCC1=O)c(C(=O)Nc1ccc(OC)c(Cl)c1)n2C`, the “activity change, negative = inhibition” value rises from -19.1% to -10.9%.

Going from `CC(C)(C)C(=O)Nc1ccc(C(=O)N/N=C/c2ccccc2OC(=O)c2ccc(Cl)cc2Cl)cc1` to `Cc1nc(SCCOc2ccc(Cl)cc2)[nH]c(=O)c1Cc1ccccc1`, the “activity change, negative = inhibition” value rises from -12% to 0.0351%.

Going from `Cc1cc(C)nc(SCc2nnc(SCC(=O)Nc3ncc(C)s3)n2Cc2ccco2)n1` to `CCOC(=O)c1c(NC(C)=O)sc2c(O)c(Br)ccc12`, the “activity change, negative = inhibition” value rises from -1.43% to 2.45%.

`CCCN(CCC)CCCNC(=O)Cn1ncc2c3ccccc3n(Cc3ccccc3)c2c1=O` was tested, and the “activity change, negative = inhibition” value was 1.1%.

For `O=C(Nc1ccc(OCC(=O)N2CCOCC2)cc1)c1cc(F)c(F)cc1Cl`, the Potency was 9.53 µM (active).
With `C=CCN1CCN(C(=O)CCCc2ccccc2)CC1` the Potency was 2.13 µM (active).
With `CC(=O)NCCC(=O)Nc1nc(-c2ccc3c(c2)OCCO3)cs1` the Potency was 19 µM (active).
With `Cc1ccc(-c2csc(NC(=O)C3=COCCO3)n2)cc1C` the Potency was 6.75 µM (active).
With `CCCc1cc(-c2nc(-c3ccc(C)cc3)cs2)ccn1` the Potency was 23.9 µM (active).
With `Cc1ccc(-c2csc(-c3c[nH]c4ccccc34)n2)cc1` the Potency was 12 µM (active).
`Cc1ccc(-c2csc(-c3cc(C)on3)n2)cc1` was tested, and the Potency was 8.49 µM (active).
In the case of `Cc1ccc(-n2nc3ccc(NC(=O)/C=C/c4ccco4)cc3n2)cc1C`, the Potency is reported as 9.53 µM (active).
In the case of `O=C(Nc1cccc(-c2nc3ccccc3[nH]2)c1)c1ccc(C(=O)Nc2cccc(-c3nc4ccccc4[nH]3)c2)cc1`, the Potency is reported as 12 µM (active).
For `O=C(/C=C/c1ccco1)Nc1cccc(-c2nc3ccccc3[nH]2)c1`, the Potency was 7.57 µM (active).
With `O=C(Nc1ccc2c(c1)OCO2)C1CC1(Cl)Cl` (stereo not drawn) the Potency was 16.9 µM (active).
With `O=C(Nc1ccc2c(c1)OCCO2)C1CCCN(c2ncccn2)C1` (stereo not drawn) the Potency was 0.953 µM (active).
With `O=C(Nc1ccc2c(c1)OCCO2)C1CCCC1` the Potency was 9.53 µM (active).
`Fc1ccc(-c2csc(-c3ccc(C4SCCS4)cc3)n2)cc1F` was tested, and the Potency was 10.7 µM (active).
With `CC(C)C(=O)OCC(=O)Nc1ccc2c(c1)CCC2` the Potency was 19 µM (active).
